# Source: PubChem BioAssay (NCATS)
# Records with an inconclusive call do not appear. Active and inactive are the calls of the source. Unless noted, calls come from the whole dose curve; as a rule, active = well fitted curve in either direction with a large enough effect (not every such curve was filed as active); inconclusive = small, poorly fitted or top-dose-only effect, or another doubt; inactive = flat fitted curve, though single readings scatter.
# What was measured:
# [1] = target: Lysosomal acid glucosylceramidase (Homo sapiens) (UniProt P04062); test: Glucocerebrosidase-p2 (AID 348; in the data active = potency below about 10 µM; note: potency is the fitted concentration of half-maximal effect); details: purified GBA, blue fluorogenic substrate, 40 min
# Sequence of Lysosomal acid glucosylceramidase (Homo sapiens) (P04062 whole entry, looked up): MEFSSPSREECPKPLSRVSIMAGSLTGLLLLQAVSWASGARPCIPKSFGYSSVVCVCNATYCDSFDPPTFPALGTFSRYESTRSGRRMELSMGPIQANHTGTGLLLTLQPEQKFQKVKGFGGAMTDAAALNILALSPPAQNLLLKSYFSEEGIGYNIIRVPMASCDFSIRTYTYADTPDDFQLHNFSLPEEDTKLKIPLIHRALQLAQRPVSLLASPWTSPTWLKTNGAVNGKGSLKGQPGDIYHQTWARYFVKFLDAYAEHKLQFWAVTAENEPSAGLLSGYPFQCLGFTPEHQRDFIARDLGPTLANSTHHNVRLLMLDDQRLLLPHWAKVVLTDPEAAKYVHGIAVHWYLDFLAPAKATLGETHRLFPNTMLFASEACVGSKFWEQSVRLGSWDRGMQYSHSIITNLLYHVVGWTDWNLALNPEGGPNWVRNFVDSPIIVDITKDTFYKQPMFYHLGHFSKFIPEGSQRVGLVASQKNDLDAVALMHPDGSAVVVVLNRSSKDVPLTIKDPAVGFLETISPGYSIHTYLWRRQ
# Summary of the method: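 Compounds titrated from 0.6 nM upwards against 0.2 nM enzyme in pH 5.9 citric acid/KH2PO4, taurocholate, tween-20; blue fluorogenic substrate 80 uM, 40 min room temperature, stopped and read Ex 365/Em 440 for AC50.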
# [2] = AP1 Signaling Pathway (AID 357); details: ME-180 AP-1-bla reporter, EGF-induced, beta-lactamase ratio, 5 h; at 7.69 µM (top of the series) unless noted;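 note: ME-180 reporter cells stimulated with EGF at its EC50 level; % is set by controls: 0 for no effect and ±100 for the full control effect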
# Summary of the method: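 Modulation of EGF-driven AP-1 transcription was assessed with a beta-lactamase reporter in ME-180 cells. Compound and EC50 EGF were co-incubated 5 hours at 37 °C before 2.5-hour CCF4 loading at room temperature and dual-emission reading.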
# [3] = target: Cytochrome P450 1A2 (Homo sapiens) (UniProt P05177); test: p450-cyp1a2 (AID 410; calls by dose curve; note: potency is the fitted concentration of half-maximal effect); details: recombinant CYP1A2, luciferin-ME demethylation, luminescence; series mostly up to 57 µM
# Sequence of Cytochrome P450 1A2 (Homo sapiens) (P05177 whole entry, looked up): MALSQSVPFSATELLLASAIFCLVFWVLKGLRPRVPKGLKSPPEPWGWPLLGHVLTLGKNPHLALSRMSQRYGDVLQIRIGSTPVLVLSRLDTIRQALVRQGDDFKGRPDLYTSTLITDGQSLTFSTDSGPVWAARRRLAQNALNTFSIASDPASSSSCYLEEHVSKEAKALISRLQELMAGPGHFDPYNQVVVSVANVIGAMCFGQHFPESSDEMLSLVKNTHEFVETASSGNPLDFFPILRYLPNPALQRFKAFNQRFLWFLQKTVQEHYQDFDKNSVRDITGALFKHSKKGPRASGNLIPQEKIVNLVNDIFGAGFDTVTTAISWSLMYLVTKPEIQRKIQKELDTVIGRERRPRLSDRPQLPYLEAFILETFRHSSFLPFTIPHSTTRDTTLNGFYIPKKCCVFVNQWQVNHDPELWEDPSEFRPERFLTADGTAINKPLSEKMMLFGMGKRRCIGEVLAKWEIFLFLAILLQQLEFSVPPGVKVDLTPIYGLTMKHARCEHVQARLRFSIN
# Summary of the method: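 20nM CYP1A2 with 100uM Luciferin-ME (at Km) in 100mM KPO4; compound preincubated 10 min, NADPH regeneration added, 60 min at room temperature. Luciferin quantified by luminescence after detection reagent; normalized to 57 uM furafylline.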
# [4] = NFAT Signaling Pathway (AID 444); details: Jurkat NFAT-bla M1, carbachol, beta-lactamase ratio, 5 h; at 7.69 µM (top of the series) unless noted;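 note: carbachol stimulus at about its EC50 of 1 µM final; % is set by controls: 0 for no effect and ±100 for the full control effect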
# Summary of the method: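 Jurkat cells carrying an NFAT-driven β-lactamase reporter and co-transfected muscarinic M1 receptor were treated with compound plus carbachol (1 uM final, an EC50 level) for 5 h at 37 °C. CCF4 loading followed for 1 h at RT; 460/530 nm ratio gave %activity.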
# [5] = Stat Signaling Pathway (AID 446); details: ME-180 SIE beta-lactamase reporter, IL-6 stimulated, 5 h; at 7.69 µM (top of the series) unless noted;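 note: ME-180 cervical cancer cells given 40 pM IL-6 alongside compound; SIE-controlled beta-lactamase reporter measured as 460/530 nm FRET emission ratio; % is set by controls: 0 for no effect and ±100 for the full control effect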
# Summary of the method: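 Reporter line: ME-180 cervical carcinoma, SIE-beta-lactamase. Treatment: compound with 40 pM IL-6, 5 hrs, 37 C, in low-serum OPTI-MEM with 10 mM HEPES pH 7.3. Detection: 460/530 nm fluorescence.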
# [6] = target: Glucocorticoid receptor (Homo sapiens) (UniProt P04150); test: GR-GFP Redistribution (AID 450;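 active = compounds whose dose series gives a full or clear partial fitted curve of increased nuclear translocation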; note: potency is the fitted concentration of half-maximal effect); details: U2OS GR-GFP nuclear translocation, laser cytometry, 2 h
# Sequence of Glucocorticoid receptor (Homo sapiens) (P04150 whole entry, looked up, the tested form may be a part): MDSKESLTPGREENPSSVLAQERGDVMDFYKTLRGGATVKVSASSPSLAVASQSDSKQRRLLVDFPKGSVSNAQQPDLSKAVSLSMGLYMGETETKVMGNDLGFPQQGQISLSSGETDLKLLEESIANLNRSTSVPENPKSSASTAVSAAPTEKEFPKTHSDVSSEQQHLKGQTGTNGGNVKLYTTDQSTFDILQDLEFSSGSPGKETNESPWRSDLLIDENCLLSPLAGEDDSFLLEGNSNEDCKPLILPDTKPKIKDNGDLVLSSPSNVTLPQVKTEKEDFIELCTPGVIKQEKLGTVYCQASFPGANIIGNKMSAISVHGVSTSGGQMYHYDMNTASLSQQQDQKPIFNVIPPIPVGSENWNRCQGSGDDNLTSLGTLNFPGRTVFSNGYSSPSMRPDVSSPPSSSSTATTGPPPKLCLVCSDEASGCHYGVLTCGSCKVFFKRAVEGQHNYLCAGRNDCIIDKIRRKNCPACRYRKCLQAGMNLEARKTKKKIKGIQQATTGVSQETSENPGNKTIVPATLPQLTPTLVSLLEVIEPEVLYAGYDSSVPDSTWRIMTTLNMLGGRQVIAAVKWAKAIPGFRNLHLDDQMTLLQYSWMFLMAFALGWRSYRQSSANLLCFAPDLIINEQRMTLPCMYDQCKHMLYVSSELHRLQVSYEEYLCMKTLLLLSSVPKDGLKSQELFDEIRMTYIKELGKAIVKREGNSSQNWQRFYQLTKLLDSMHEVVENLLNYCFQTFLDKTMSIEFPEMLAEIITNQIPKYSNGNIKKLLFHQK
# [7] = target: Glucocorticoid receptor (Homo sapiens) (UniProt P04150); test: GR-EFC Redistribution (AID 451; calls by dose curve; note: potency is the fitted concentration of half-maximal effect); details: CHO-K1 GR-EFC translocation, beta-gal luminescence, 2 h
# Summary of the method: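 CHO-K1 cells stably expressing nuclear-localized β-gal enzyme acceptor and GR fused C-terminally to the enzyme donor fragment; ligand-driven nuclear translocation restores β-gal by complementation. Compounds titrated up to 46 uM final, 2 h at 37 °C; luminescence read.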
# [8] = target: Mitogen-activated protein kinase 10 (Mus musculus) (UniProt Q61831); test: JNK3 AlphaScreen Assay (AID 530); details: JNK3 lysate, c-Jun phosphorylation; series mostly up to 57.1 µM;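 note: kinase came from lysate of stimulated human HepG2 cells; signal reports phosphorylation of biotinylated GST-cJun 1-79 at Ser73 with 10 µM ATP; % is set by controls: 0 for no effect and ±100 for the full control effect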
# Summary of the method: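 Inhibitors reduce antibody binding to phosphorylated biotin-cJun, lowering AlphaScreen luminescence. Lysates from HepG2 cells pre-activated by IL-1beta plus TNF-alpha supplied JNK3; compounds were titrated.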
# [9] = target: 3',5'-cyclic-AMP phosphodiesterase 4B (Homo sapiens) (UniProt Q07343); test: qHTS Assay for Inhibitors of PDE-IV (AID 607; active = well fitted activation curve with a large enough effect in the main read-out, with a control signal flat, not every such curve was filed as active; note: % of control where 0% means no effect); details: HEK293 ACTOne CNG channel cells, membrane potential fluorescence; series mostly up to 22.9 µM
# Sequence of 3',5'-cyclic-AMP phosphodiesterase 4B (Homo sapiens) (Q07343 whole entry, looked up): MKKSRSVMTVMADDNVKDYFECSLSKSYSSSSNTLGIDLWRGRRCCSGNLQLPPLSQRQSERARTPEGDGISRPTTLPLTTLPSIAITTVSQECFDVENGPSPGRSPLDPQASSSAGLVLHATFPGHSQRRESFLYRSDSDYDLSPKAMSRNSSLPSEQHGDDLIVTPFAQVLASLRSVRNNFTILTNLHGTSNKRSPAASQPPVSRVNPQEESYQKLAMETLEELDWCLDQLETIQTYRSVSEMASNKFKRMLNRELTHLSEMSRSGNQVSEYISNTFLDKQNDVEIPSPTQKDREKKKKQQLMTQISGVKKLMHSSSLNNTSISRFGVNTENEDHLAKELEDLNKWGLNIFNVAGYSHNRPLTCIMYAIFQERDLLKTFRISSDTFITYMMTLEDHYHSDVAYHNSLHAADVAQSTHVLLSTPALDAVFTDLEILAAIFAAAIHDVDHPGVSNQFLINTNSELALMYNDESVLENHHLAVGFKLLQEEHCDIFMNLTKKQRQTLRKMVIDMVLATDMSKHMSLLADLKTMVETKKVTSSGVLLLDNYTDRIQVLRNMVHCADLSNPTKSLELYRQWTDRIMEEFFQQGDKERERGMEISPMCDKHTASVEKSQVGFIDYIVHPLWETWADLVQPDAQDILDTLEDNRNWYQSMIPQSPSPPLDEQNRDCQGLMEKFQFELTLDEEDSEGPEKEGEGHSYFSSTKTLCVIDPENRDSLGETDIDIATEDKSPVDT
# Summary of the method: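 Cell-based read-out of cAMP via a modified cyclic nucleotide-gated channel and membrane potential dye (535/590 nm) in HEK293 cells expressing PDE4 endogenously. Compounds tested up to 22.9 uM final; 100 uM RO 20-1724 reference.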
# [10] = target: Cytochrome P450 2C9 (Homo sapiens) (UniProt P11712); test: qHTS Assay for Inhibitors and Substrates of Cytochrome P450 2C9 (AID 883; active = well fitted curve in the direction sought with a large enough effect; an effect the other way counts as inactive or inconclusive; note: % is set by controls: 0 for no effect and ±100 for the full control effect; nearly all actives have a fitted effect of over 60% in size); details: recombinant CYP2C9, luciferin-H luminescence, 60 min; series mostly up to 57.1 µM
# Sequence of Cytochrome P450 2C9 (Homo sapiens) (P11712 whole entry, looked up): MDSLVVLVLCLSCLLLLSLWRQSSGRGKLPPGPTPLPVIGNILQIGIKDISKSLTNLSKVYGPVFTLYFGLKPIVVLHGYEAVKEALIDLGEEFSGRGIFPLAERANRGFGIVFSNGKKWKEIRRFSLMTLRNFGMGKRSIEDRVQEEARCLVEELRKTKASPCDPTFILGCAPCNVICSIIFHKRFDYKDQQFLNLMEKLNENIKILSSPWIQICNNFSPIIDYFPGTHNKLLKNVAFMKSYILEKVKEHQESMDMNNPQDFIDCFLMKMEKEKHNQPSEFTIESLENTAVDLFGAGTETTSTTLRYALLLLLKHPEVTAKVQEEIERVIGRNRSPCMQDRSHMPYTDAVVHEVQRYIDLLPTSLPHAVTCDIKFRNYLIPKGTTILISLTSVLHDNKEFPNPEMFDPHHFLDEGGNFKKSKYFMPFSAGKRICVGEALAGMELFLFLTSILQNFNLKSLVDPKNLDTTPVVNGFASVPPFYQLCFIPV
# Summary of the method: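 Human CYP2C9 (10nM) hydroxylated Luciferin-H (100uM, at its KM) to luciferin in 25mM KPO4. Compound was preincubated 10 min at 37C, then NADPH regeneration started a 60 min reaction at 37C. Luminescence was read after detection reagent, normalized to 57uM sulphaphenazole.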
# [11] = target: Cytochrome P450 3A4 (Homo sapiens) (UniProt P08684); test: qHTS Assay for Activators of Cytochrome P450 3A4 (AID 885; active = well fitted curve in the direction sought with a large enough effect; an effect the other way counts as inactive or inconclusive; note: nearly all actives have a fitted effect of over 65% in size); details: recombinant CYP3A4, Luciferin-PPXE luminescence, 60 min; series mostly up to 57.1 µM
# Sequence of Cytochrome P450 3A4 (Homo sapiens) (P08684 whole entry, looked up): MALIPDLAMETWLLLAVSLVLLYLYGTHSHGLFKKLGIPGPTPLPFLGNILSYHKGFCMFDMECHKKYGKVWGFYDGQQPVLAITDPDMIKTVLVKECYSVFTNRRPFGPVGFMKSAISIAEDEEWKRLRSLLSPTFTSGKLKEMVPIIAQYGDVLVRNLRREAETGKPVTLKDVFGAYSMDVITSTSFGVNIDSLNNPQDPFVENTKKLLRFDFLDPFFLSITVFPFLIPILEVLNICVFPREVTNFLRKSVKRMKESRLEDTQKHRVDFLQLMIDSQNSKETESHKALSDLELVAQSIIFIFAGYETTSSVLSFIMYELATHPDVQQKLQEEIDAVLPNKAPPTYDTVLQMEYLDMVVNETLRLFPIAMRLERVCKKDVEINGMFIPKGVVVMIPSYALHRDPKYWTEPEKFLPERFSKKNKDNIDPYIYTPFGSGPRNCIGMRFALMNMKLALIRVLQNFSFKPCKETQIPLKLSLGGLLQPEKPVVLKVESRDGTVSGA
# Summary of the method: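 Signal was normalized against complete inhibition by 57 uM ketoconazole. The reaction used 20nM CYP3A4 with 25uM Luciferin-PPXE, 10-min compound preincubation and a 60-min NADPH-supported step at RT.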
# [12] = Confirmation and Secondary Assay for Modulators of Hemoglobin Beta Chain Splicing at IVS2 654 locus (AID 910; active = well fitted curve in the direction sought with a large enough effect; an effect the other way counts as inactive or inconclusive;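 note: per-well total GFP intensity by laser scanning cytometry after 2-day treatment; % of control where 0% means no effect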); details: HeLa EGFP-654 splicing reporter, GFP fluorescence, 48 h; series mostly up to 38.3 µM
# Summary of the method: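 HeLa cells stably carrying EGFP interrupted by mutant beta-globin IVS2-654 intron (CMV-driven) were treated with compound for 2 days at 37C; corrected splicing was scored as total peak GFP intensity per well (488 nm excitation, 500-520 nm emission).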
# [13] = qHTS Assay for Identification of Small Molecule Agonists for Hypoxia Response Element Signaling Pathway (AID 914; active = well fitted activation curve with a large enough effect in the signal ratio, with a control signal flat, not every such curve was filed as active; the % refers to the signal ratio; note: % of control where 0% means no effect); details: ME-180 (cervical carcinoma) HRE-bla reporter, beta-lactamase ratio, CoCl2, 17 h; activation: stronger effect = higher value
# Summary of the method: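 A beta-lactamase reporter under hypoxia response element control in ME-180 cells served as the system. Compound titrations plus EC50 CoCl2 ran 17 h at 37 degrees Celsius; AC50 values were fitted from %Activity.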
# [14] = qHTS Assay for Lipid Storage Modulators (AID 1519; calls by dose curve); details: Drosophila S3 cells, BODIPY lipid droplet/cell ratio, laser cytometry, cells loaded with oleic acid; for activity change, negative = inhibition: at 57.5 µM (top of the series)
# Summary of the method: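 Cells seeded at 5,000 per well were treated with compounds over a concentration series and loaded with oleic acid (400 uM, as added). Lipid droplet fluorescence (488 nm excitation, 500-530 nm channel) was read by laser-scanning cytometry and normalized to 20 uM Triacsin C.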
# [15] = Primary qHTS for small molecule stabilizers of the endoplasmic reticulum resident proteome: Secreted ER Calcium Modulated Protein (SERCaMP) assay (AID 1508630; active = well fitted curve in the direction sought with a large enough effect; an effect the other way counts as inactive or inconclusive; note: % is set by controls: 0 for no effect and ±100 for the full control effect); details: SH-SY5Y GLuc-SERCaMP (Gaussia luciferase released on ER calcium loss) secretion, thapsigargin, luminescence; series mostly up to 38.4 µM
# Summary of the method: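 GLuc-SERCaMP-expressing SH-SY5Y cells, pretreated 16 h with compound, are challenged with thapsigargin to empty ER calcium stores; after 4 h, coelenterazine is added directly to the medium and luminescence is imaged.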
# [16] = target: Cytochrome P450 3A4 (Homo sapiens) (UniProt P08684); test: qHTS Assay for Inhibitors and Substrates of Cytochrome P450 3A4 (AID 884; active = well fitted curve in the direction sought with a large enough effect; an effect the other way counts as inactive or inconclusive; note: nearly all actives have a fitted effect of over 50% in size; note: potency is the fitted concentration of half-maximal effect); details: recombinant CYP3A4, Luciferin-PPXE luminescence; series mostly up to 57.1 µM
# Summary of the method: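 20 nM human CYP3A4 with 25 uM Luciferin-PPXE (at KM) in 200 mM KPO4, preincubated 10 min with compound; NADPH regeneration started a 60 min RT reaction. Luciferin detected by luminescence, normalized to 57 uM ketoconazole as full inhibition.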
# [17] = Confirmation and Secondary Assay for Modulators of Hemoglobin Beta Chain Splicing at IVS2 705 locus (AID 930; active = well fitted curve in the direction sought with a large enough effect; an effect the other way counts as inactive or inconclusive;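 note: HeLa cells stably expressing the EGFP-705 splicing reporter; GFP fluorescence per well restored by corrected splicing of the IVS2-705 intron in EGFP; % of control where 0% means no effect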); details: HeLa EGFP-705 splicing reporter, GFP fluorescence, 48 h; series mostly up to 38.3 µM
# Summary of the method: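 Fluorescence gain (488 nm laser, 500-520 nm PMT) reflects restored correct splicing of a mutant IVS2-705 intron inside EGFP in stably transfected HeLa cells after 2-day compound treatment.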
# [18] = target: Ubiquitin carboxyl-terminal hydrolase 1 (Homo sapiens) (UniProt O94782); test: Inhibitors of USP1/UAF1: Pilot qHTS (AID 504865; active = well fitted curve in the direction sought with a large enough effect; an effect the other way counts as inactive or inconclusive; note: nearly all actives have a fitted effect of over 35% in size; note: potency is the fitted concentration of half-maximal effect); details: purified USP1/UAF1, Ub-rhodamine cleavage fluorescence; series mostly up to 54.9 µM
# Sequence of Ubiquitin carboxyl-terminal hydrolase 1 (Homo sapiens) (O94782 whole entry, looked up): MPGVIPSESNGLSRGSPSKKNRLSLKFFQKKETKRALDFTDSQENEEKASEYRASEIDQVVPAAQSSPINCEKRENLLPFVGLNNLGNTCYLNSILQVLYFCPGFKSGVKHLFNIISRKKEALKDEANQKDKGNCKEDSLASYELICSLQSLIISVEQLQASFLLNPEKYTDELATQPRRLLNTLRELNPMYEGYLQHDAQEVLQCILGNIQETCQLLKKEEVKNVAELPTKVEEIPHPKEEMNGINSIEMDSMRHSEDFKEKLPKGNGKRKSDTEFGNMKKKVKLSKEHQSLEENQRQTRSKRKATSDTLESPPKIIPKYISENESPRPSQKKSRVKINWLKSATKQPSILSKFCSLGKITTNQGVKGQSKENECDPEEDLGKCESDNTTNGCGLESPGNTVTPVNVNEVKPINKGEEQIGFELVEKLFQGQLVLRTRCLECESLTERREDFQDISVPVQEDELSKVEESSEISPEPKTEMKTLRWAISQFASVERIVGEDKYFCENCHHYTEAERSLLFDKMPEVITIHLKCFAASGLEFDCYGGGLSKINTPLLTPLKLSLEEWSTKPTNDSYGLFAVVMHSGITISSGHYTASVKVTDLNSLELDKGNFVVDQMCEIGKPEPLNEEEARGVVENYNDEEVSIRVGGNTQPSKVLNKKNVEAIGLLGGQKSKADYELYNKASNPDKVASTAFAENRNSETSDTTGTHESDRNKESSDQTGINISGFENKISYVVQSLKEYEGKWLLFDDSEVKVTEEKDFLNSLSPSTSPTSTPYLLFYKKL
# Summary of the method: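 USP1/UAF1 complex at 1 nM preincubated 15 min at room temperature with compound, then Ub-Rho substrate added at 150 nM final. Fluorescence (480/540 nm) read kinetically in 50 mM HEPES pH 7.8, 0.5 mM EDTA, 1 mM TCEP, 0.1 mg/ml BSA, 0.01% Tween-20.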
# [19] = measured here: cell count channel max response
# [20] = measured here: lipid channel max response
Compound,Potency [1],"activity change, negative = inhibition [2]",Potency [3],"activity change, negative = inhibition [4]","activity, negative = inhibition [5]",Potency [6],Potency [7],outcome [8],Potency [9],"activity change, negative = inhibition [10]",Potency [11],outcome [12],activation [13],"activity change, negative = inhibition [14]","max response [14, 19]","max response [14, 20]",Potency [15],Potency [16],outcome [17],Potency [18]
CNc1nc(-c2ccccc2Cl)nc2ccccc12,5.87 µM (active),-4.05% (inactive),0.126 µM (active),12.6% (inactive),-8.45% (inactive),> 46 µM (inactive),> 46 µM (inactive),inactive,inactive,75.1% [at 2.29 µM] (inactive),inactive,inactive,11.6% (inactive),5.07% (inactive),-3.59%,-2.38%,inactive,–,–,–
c1cncc(CNc2nc(-c3ccoc3)nc3ccccc23)c1,> 11.4 µM (inactive),1.41% (inactive),0.398 µM (active),-9.01% (inactive),-4.87% (inactive),> 46 µM (inactive),> 46 µM (inactive),inactive,–,–,inactive,inactive,–,12.2% (inactive),2.22%,16.5%,inactive,7.94 µM (active),inactive,44.7 µM (active)
CN(Cc1ccco1)c1cc(-c2ccccc2Cl)ncn1,> 11.4 µM (inactive),-3.34% (inactive),2.51 µM (active),-22.4% (inactive),5.83% (inactive),> 46 µM (inactive),> 46 µM (inactive),inactive,inactive,–,–,inactive,–,6.03% (inactive),-2.55%,5.54%,inactive,–,–,inactive
COc1ccc(Oc2ncc3nc(-c4ccc(OC)cc4)c(=O)n(Cc4cccs4)c3n2)cc1,> 11.4 µM (inactive),-28.2% (inactive),15.8 µM (active),2.5% (inactive),8.59% (inactive),> 9.22 µM (inactive),> 46 µM (inactive),inactive,inactive,–,inactive,–,–,6.95% (inactive),13.2%,21.9%,inactive,–,–,–
Cc1nc2cnc(Nc3ccccc3)nc2n(C)c1=O,> 11.4 µM (inactive),-16.6% (inactive),1.26 µM (active),-8.95% (inactive),-15.2% (inactive),> 9.22 µM (inactive),> 46 µM (inactive),inactive,inactive,–,inactive,–,–,-9.81% (inactive),9.14%,2.52%,inactive,–,–,–
Cn1c(=O)c(-c2cc(F)cc(F)c2)nc2cnc(Oc3ccccc3)nc21,> 11.4 µM (inactive),-7.91% (inactive),2 µM (active),3.31% (inactive),0.814% (inactive),> 9.22 µM (inactive),> 46 µM (inactive),inactive,inactive,–,–,–,–,-4.93% (inactive),21.4%,16.5%,inactive,inactive,–,–
